Hits are enriched below; roughly 6.2% of the tested compounds scored in any of these assays.
AI-2 QS mod = Vibrio harveyi AI-2 quorum sensing modulators, primary screen, JMH597 strain, luminescence/OD600 ratio. Vibrio harveyi JMH597 AI-2 luminescence/OD600 ratio, 9 h; hits give low values; strain lacks LuxN and CqsS sensors; 0 = neutral-control median. activity change, % at 7.5 µM. actives 0.4% (n = 300,000); in the data active = activity change below about -75%, passing the limit was not always enough;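 also: luminescence divided by OD600 gain over 9 h not by final OD600 alone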
GRIN3A LBD mod = binders of NR3A ligand-binding domain, primary screen, biophysical, differential scanning fluorimetry, uHTS. Glutamate receptor ionotropic, NMDA 3A (GRIN3A) ligand-binding domain. NR3A LBD differential scanning fluorimetry, Tm shift; 0% = protein alone, 100% = glycine-bound protein. Tm shift relative to glycine control, % at 25 µM. actives 2.5% (n = 340,000). AID 1259313, 2017;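 active = melting temperature shift of at least 10% of the positive control shift, at one fixed dose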
Mot1-301 SUMO = yeast Mot1-301 growth rescue at high temperature, primary screen, SUMOylation pathway inhibitor project, S. cerevisiae, ATP luminescence, 38.5C. S. cerevisiae Mot1-301 growth rescue; percent above DMSO median, 100 means doubled. growth rescue, % at 18.8 µM. actives 1% (n = 320,000);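 active = every valid replicate shows activation above 250% relative to neutral control wells; inactive = the rest, any valid replicate at or below 250%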;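 also: OY570 slx delta 5 strain wells were the positive control but not used for scaling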
H9c2 protect = cardioprotection against H2O2-induced cell death, primary screen, uHTS, H9c2 cells, ATPLite luminescence. H9c2 cardiomyocytes, H2O2 injury protection, 2 h. protection from H2O2 cell death, % at 20 µM. actives 0.63% (n = 360,000);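 active = compounds giving at least 50% protection of heart cells from peroxide-induced death in the single-dose screen, raw or plate-pattern-corrected value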;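 also: 0% = DMSO wells with peroxide and 100% = DMSO wells without peroxide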
NTR1 ag = agonists of human NTR1, primary screen, imaging, U2OS cells, beta-arrestin-GFP, high content; NTR1-U2OS beta-arrestin-GFP spot imaging, agonist mode; Neurotensin receptor type 1 (Homo sapiens), P30989; actives 0.17% (n = 330,000); activation, % at 20 µM;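 active = activation at or above 40% of the spot to cytoplasm intensity ratio, with at least 20 cells analyzed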;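 also: 0% = DMSO without peptide and 100% = 100 nM NTR1 peptide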
AHR activator = AHR activators, primary screen, cell-based, luminescence, luciferase reporter, human; Aryl hydrocarbon receptor (Homo sapiens), P35869; AHR-responsive luciferase reporter cells; activation, % at 5 µM; actives 2.5% (n = 320,000); AID 2796, 2010; in the data active = activation above about 47%;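 also: 0% = vehicle wells and 100% = reference agonist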
* hit, by the source's call; . = no result given; ! = not confirmed by another sample.

SMILES	AI-2 QS mod	GRIN3A LBD mod	Mot1-301 SUMO	H9c2 protect	NTR1 ag	AHR activator
Cc1ccc(NC(=O)CN2C(=O)c3ccccc3C2=O)cc1	-16	1	-14	0	0	-1
COc1cc(/C=C2/NC(=O)NC2=O)cc(Br)c1OCc1ccccc1	18	-4	-18	0	4	59*
COCc1cc(=O)n2[nH]c(-c3ccccc3)cc2n1	11	0	-2	10	-1	33
Cn1c(Oc2ccc(Cl)cc2)c(C=O)c2ccccc21	4	15*	47	-12	2	11
CC(C)(C)C(=O)/C=c1\[nH]c(=O)/c(=C\c2ccccc2F)s1	24	-3	192	-6	9	53*
CN(CCO)c1ccc(C=NNc2ccc([N+](=O)[O-])cc2S(=O)(=O)Nc2ccccc2C(=O)O)cc1	.	26*	-21	0	-1	-1
CNS(=O)(=O)c1cc(-c2nnc(N3CCOCC3)c3ccccc23)ccc1C	19	1	-18	5	0	-3
O=C(N/N=C/c1ccccc1)c1ccc(CN2C(=O)c3cccc4cccc2c34)cc1	16	0	2	6	0	13
Cc1cccc(NC(=S)N(Cc2cccc(Br)c2)CC2CCC(C(=O)O)CC2)c1 (stereo not given)	34	1	.	-5	2	0
CCOc1ccc2ccccc2c1C(=O)N[C@@H]1C(=O)N2[C@@H]1SC(C)(C)[C@@H]2C(=O)O	16	2	-13	78*!	1	0
CNc1nc(Nc2ccc(C)c(Cl)c2)c2cnn(C)c2n1	12	-9	32	-10	7	37
Cc1ccc(S(=O)(=O)N2CCCC2CNC(=O)C(=O)NCc2ccccn2)cc1 (stereo not given)	24	-1	6	2	0	3
Cc1cc(C)c(C)c(S(=O)(=O)N(C)CCc2ccccn2)c1C	.	1	84	8	0	1
C[C@H]1[C@H](C)CC[C@]2(C(=O)O)CC[C@]3(C)C(=CC[C@@H]4[C@@]5(C)C[C@@H](O)[C@H](O)C(C)(C)[C@@H]5CC[C@]43C)[C@H]12	24	-3	510*	2	18	3
CC(C)(C)NC(=O)CSc1nnc(NC(=O)c2ccccc2Cl)s1	20	-13	2	0	1	1
CCC(C)Sc1ccc(-c2nc3ccc(C)cn3c2NC2CCCCC2)cc1 (stereo not given)	22	-8	-2	.	28	14
CCNC(=O)CN1C(=O)NC2(CCOc3ccccc32)C1=O (stereo not given)	17	-1	-2	2	0	0
C#CCn1c(=NC(=O)c2cc(-c3cccs3)nc3ccccc23)sc2cc(S(N)(=O)=O)ccc21	24	15*	5	7	14	36
O=c1[nH]c(SCCOc2ccccc2F)nc2ccccc12	24	-6	-4	12	6	-2
COC(=O)CCCCC(=O)C1C(=O)CC(C)(C)C(C(=O)OC)C1=O (stereo not given)	14	12*	0	12	0	-2
Cc1nn(Cc2ccccc2)c(Cl)c1/C=N/NC(=O)CNc1cccc(C(F)(F)F)c1	24	27*	18	-7	17	33
COc1cccc(OC)c1C(=O)Nc1cccc(-c2nc3ccccc3[nH]2)c1	2	-2	-1	-4	0	29
CCOC(=O)c1cnc(-n2nc(C)cc2C)nc1Nc1ccc(OC)cc1	12	1	-21	50*	4	1
CCCCOc1ccc2ccccc2c1C=O	-1	10*	215	-15	4	-7
CCc1cc(C(=O)Nc2ccccc2N2CCOCC2)sc1C	.	-2	52	11	1	8
COc1ccccc1NS(=O)(=O)c1ccc(C)c(NC(=O)c2c(C)noc2C)c1	.	-2	0	5	0	0
CCCOc1ccccc1C(=O)N(Cc1cccs1)C1CCS(=O)(=O)C1 (stereo not given)	28	-2	42	2	0	-2
CC(=O)Nc1cccc(-c2nc3ccc(NC(C)=O)cc3[nH]2)c1	19	-6	194	-10	-1	6
Cc1ccc(NC(=O)c2c([N+](=O)[O-])c(C(C)(C)C)nn2C)cc1	-11	0	6	-5	2	1
CC(Oc1ccc(C#N)cc1)C(=O)NC1CCCC1 (stereo not given)	.	-1	-28	-3	-2	0

Bioassay records as filed in PubChem.
